Among the test systems are T-47D breast; BT-549 breast; MDA-MB-435 melanoma; SW-620 colon; MCF7 breast; HCT-116 colon; HCC-2998 colon; KM12 colon.
Common to all, as to experiment: NCI-60 one-dose screen, 48 h (100 = growth as untreated, 0 = no growth, -100 = all killed)
Holding throughout (conditions): 10 µM unless noted

Structures are written as SMILES. Compounds without any hit were thinned out: in the full panel of roughly 83,000, 20% have a hit.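 Single-dose data. Exposure time 48 hours. Values below 10 considered active.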 A number with no mark means an inactive call. The source made the active and inactive calls.

The text below walks through data of PubChem BioAssay (NCI).

With `C#CC#CC#CC#CC#CC#CC#CC#CCC1OCC(COC(=O)O[C@@H](C(=O)O[C@H]2C[C@@]3(O)[C@@H](OC(=O)c4ccccc4)[C@@H]4[C@]5(OC(C)=O)CO[C@@H]5C[C@H](O)[C@@]4(C)C(=O)[C@H](OC(C)=O)C(=C2C)C3(C)C)[C@@H](NC(=O)c2ccccc2)c2ccccc2)O1` (some centres not stated), the growth with T-47D breast was 36.6%; with BT-549 breast, 14.5%; with MDA-MB-435 melanoma, -73.5% (active); in the experiment with SW-620 colon it was 24.1%; with MCF7 breast it was 16.1%; with HCT-116 colon it was 9.48% (active). Also, the growth in the experiment with HCC-2998 colon is 1.97% (active); in the experiment with KM12 colon it was 6.73% (active).

With `COc1ccc2[nH]cc(-c3nc(-c4cn(C)c5ccncc45)cs3)c2c1`, the growth in the experiment with T-47D breast is 92.1%; with BT-549 breast it was 85.1%; with MDA-MB-435 melanoma, 64.7%; in the experiment on SW-620 colon it was -56.9% (active); with MCF7 breast it was -39.4% (active); with HCT-116 colon, -83.8% (active). Further, the results for the growth in the experiment on HCC-2998 colon and in the experiment on KM12 colon were -38.9% (active) and -31.8% (active), respectively.

In the case of `CNC(=O)c1c(NC(=O)c2ccc(C(C)(C)C)cc2)sc2c(CN(C)C)c(O)ccc12`, the growth was -3.98% (active) in the experiment on T-47D breast; 71.9% with BT-549 breast; -85% (active) with MDA-MB-435 melanoma; -85.8% (active) in the experiment on SW-620 colon; -43.2% (active) in the experiment with MCF7 breast; -88.4% (active) with HCT-116 colon. For the same compound, the growth in the experiment with HCC-2998 colon is -83.6% (active); in the experiment on KM12 colon it was -79.6% (active).

On to `O=C(/C=C/C12c3ccccc3C(c3ccccc31)C1C(=O)NC(=O)C12)c1ccc(F)cc1` (configuration not stated), for which the growth in the experiment on T-47D breast is 12.2%; in the experiment with BT-549 breast, 2.77% (active); in the experiment on MDA-MB-435 melanoma, -12.8% (active); in the experiment on SW-620 colon it was 4.25% (active); with MCF7 breast it was 11.8%; in the experiment on HCT-116 colon it was -18.6% (active). The growth in the experiment on HCC-2998 colon is 10.9%; in the experiment on KM12 colon, 8.33% (active).

Consider `COc1cc(C(=O)C(=O)c2cc(OC)c(O)c(OC)c2)cc(OC)c1O`, for which the growth in the experiment on T-47D breast is 98.1%; in the experiment with BT-549 breast it was 120%; with MDA-MB-435 melanoma, 103%; in the experiment with SW-620 colon, 105%; with MCF7 breast, 96.5%; in the experiment on HCT-116 colon it was 104%. For the same compound, the growth in the experiment on HCC-2998 colon was 92.1%; with KM12 colon, 107%.

`CCN1C(=O)N(CC)C2C1NN=C1SCC(=O)N12` (configuration not stated): the growth in the experiment with T-47D breast was 31.9%; with BT-549 breast, 102%; in the experiment with MDA-MB-435 melanoma, 99.1%; with SW-620 colon, 73.7%; with MCF7 breast it was 18%; with HCT-116 colon, 9.44% (active). Also, the growth with HCC-2998 colon and in the experiment on KM12 colon was 105% each time.

Regarding `O=c1[nH]cnc2c1C(c1ccc(Br)cc1)c1sc3c(F)cccc3c1O2` (configuration not stated), the growth with T-47D breast was 83.9%; with BT-549 breast it was 99.1%; with MDA-MB-435 melanoma, 100%; with SW-620 colon it was 90.6%; in the experiment with MCF7 breast it was 77.3%; with HCT-116 colon, 98.9%. The growth in the experiment with HCC-2998 colon was 111%; in the experiment with KM12 colon it was 88.8%.

Take `O=C(CSc1nnc2sc(Nc3cccc(Cl)c3)nn12)c1ccc(F)cc1`: the growth is 76.4% in the experiment on T-47D breast; 97.8% in the experiment on BT-549 breast; 100% in the experiment on MDA-MB-435 melanoma; 99% in the experiment with SW-620 colon; 90.4% in the experiment on MCF7 breast; 85.8% in the experiment with HCT-116 colon. In addition, the growth in the experiment on HCC-2998 colon is 103%; in the experiment on KM12 colon it was 95.8%.

As for `CCN(CC)c1ccc(/C=C\c2cc(C)c3cc(C)ccc3n2)cc1`, the growth in the experiment on T-47D breast was -22.3% (active); in the experiment on BT-549 breast it was -11.5% (active); in the experiment with MDA-MB-435 melanoma, 3.36% (active); in the experiment with SW-620 colon it was 23.1%; with MCF7 breast it was 19.9%; in the experiment on HCT-116 colon, 6.6% (active). Besides, the growth in the experiment on HCC-2998 colon was 13.6%; in the experiment with KM12 colon, 27.1%.

Turning to `S=c1[nH]c2cc(Cl)ccc2o1`, the growth in the experiment with T-47D breast is 92.3%; in the experiment with BT-549 breast, 99.8%; with MDA-MB-435 melanoma, 96.5%; in the experiment with SW-620 colon, 94.2%; in the experiment with MCF7 breast it was 105%; in the experiment on HCT-116 colon it was 91.1%. Moreover, the figures for the growth in the experiment with HCC-2998 colon and with KM12 colon were 115% and 100%, respectively.

In the case of `COc1cc2ncnc(Nc3ccc(F)c(Cl)c3)c2cc1OCC(=O)N1CCN(c2ccc(F)cc2)CC1`, the growth was 75.2% with T-47D breast; 101% in the experiment with BT-549 breast; 96.5% with MDA-MB-435 melanoma; 101% in the experiment with SW-620 colon; 83.8% in the experiment on MCF7 breast; 88.7% in the experiment on HCT-116 colon. Moreover, the values for the growth in the experiment with HCC-2998 colon and in the experiment on KM12 colon were 98.1% and 100%, respectively.

Turning to `C[C@H]1[C@H](C)CC[C@]2(C(=O)O)CC[C@]3(C)C(=CC[C@@H]4[C@@]5(C)C[C@@H](Cc6cn([C@@H]7O[C@H](CO)[C@@H](O)[C@H](O)[C@H]7O)nn6)[C@H](O)C(C)(C)[C@@H]5CC[C@]43C)[C@H]12`, the growth in the experiment with T-47D breast is 93.5%; in the experiment with BT-549 breast, 102%; with MDA-MB-435 melanoma, 101%; with SW-620 colon, 97.6%; with MCF7 breast it was 92.7%; in the experiment on HCT-116 colon it was 92%. Besides, the growth with HCC-2998 colon is 107%; in the experiment on KM12 colon, 108%.

Turning to `C=CCOC(=O)C1=C(C)NC(=O)NC1c1c(Cl)n(C)c2ccccc12` (configuration not stated), the growth with T-47D breast is 92.5%; in the experiment on BT-549 breast it was 99.1%; with MDA-MB-435 melanoma it was 103%; in the experiment on SW-620 colon, 98.6%; in the experiment with MCF7 breast it was 94.8%; in the experiment on HCT-116 colon, 93.4%. In addition, the growth was 104% in the experiment with HCC-2998 colon and 102% in the experiment with KM12 colon.

`Cc1cc2nc(-c3c(-c4ccc(F)cc4)nc4sccn34)[nH]c2cc1C`: the growth is 85.7% in the experiment on T-47D breast; 109% in the experiment with BT-549 breast; 103% with MDA-MB-435 melanoma; 108% in the experiment with SW-620 colon; 91.6% in the experiment on MCF7 breast; 103% with HCT-116 colon. Further, the figures for the growth with HCC-2998 colon and with KM12 colon were 106% and 96.7%, respectively.
